# MsrA inh: inhibits bovine methionine sulfoxide reductase A | purified bovine MsrA, absorbance read-out | inhibition, % at 15.5 µM | 0.75% of 360,000 active | AID 651718; in the data active = inhibition above about 4.5%;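 note: 0% = vehicle wells with enzyme and 100% = reference inhibitor wells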
# bovine MsrA act: bovine methionine sulfoxide reductase A activation. activation, % at 10.6 µM. AID 602163. purified bovine MsrA, absorbance read-out. 0.3% of 360,000 active; in the data active = activation above about 7.5%;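 note: 0% = vehicle and 100% = reference activator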
# rCAG RNA binder: molecules binding r(CAG) RNA repeats; 1.3% of 370,000 active; inhibition, % at 3 µM; AID 651821; r(CAG) RNA repeat, TO-PRO-1 dye displacement fluorescence;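 active = inhibition above the plate cutoff, the mean of all test compounds on that plate plus 3 SD, cut at about 35% in these data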;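 note: 0% = DMSO alone and 100% = 100 µM mitoxantrone as full dye displacement; higher means more dye released from RNA so lower well fluorescence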
# PG9 binder: small molecules binding HIV-1 gp120 antibody PG9; inhibition, % at 6.7 µM; 0.43% of 360,000 active; TR-FRET gp120-PG9 antibody binding; in the data active = inhibition above about 8.5%
# sPLA2-III inh: Blocks human group III sPLA2 activity | Q9NZ20 | inhibition, % at 12.2 µM | QFRET BODIPY PC-A2 liposome hydrolysis, fluorescence | 0.56% of 370,000 active;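 active = inhibition above mean plus 3 SD of compounds lying within the high and low control bounds, cut at about 19% in these data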;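 note: 0% = median of test compound wells and 100% = no enzyme DMSO wells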
# Target sequence (Q9NZ20 whole entry, looked up): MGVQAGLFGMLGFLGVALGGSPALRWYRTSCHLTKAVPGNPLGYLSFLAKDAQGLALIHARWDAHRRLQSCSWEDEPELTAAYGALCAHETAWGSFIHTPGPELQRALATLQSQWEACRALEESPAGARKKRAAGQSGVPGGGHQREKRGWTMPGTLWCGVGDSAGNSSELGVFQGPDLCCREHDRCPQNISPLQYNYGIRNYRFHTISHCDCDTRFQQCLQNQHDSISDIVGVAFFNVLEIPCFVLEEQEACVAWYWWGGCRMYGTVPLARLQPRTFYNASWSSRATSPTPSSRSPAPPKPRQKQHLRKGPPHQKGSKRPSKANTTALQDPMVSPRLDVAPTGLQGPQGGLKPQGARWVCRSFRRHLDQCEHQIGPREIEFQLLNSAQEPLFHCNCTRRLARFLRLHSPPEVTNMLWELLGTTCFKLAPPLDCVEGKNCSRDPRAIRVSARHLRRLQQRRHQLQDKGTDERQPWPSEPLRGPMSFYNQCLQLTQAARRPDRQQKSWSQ
# rCAG binder conf: r(CAG) RNA repeat binding, confirmation | 70% of 4,300 active | inhibition, % at 3 µM | TO-PRO-1 dye displacement fluorescence | shares compounds with rCAG RNA binder | AID 652065;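 active = inhibition above a per-plate cutoff, the mean inhibition of sample wells plus 3 SD, cut at about 35% in these data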;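 note: loss of TO-PRO-1 fluorescence as compound displaces dye from 1x1 AA loop RNA; 0% = DMSO only wells and 100% = 100 µM mitoxantrone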
# DNA CAG counter: counter-screen for rCAG RNA binders: DNA CAG dye complex inhibitors; inhibition, % at 3 µM; shares compounds with rCAG RNA binder; AID 652068; d(CAG) DNA oligo TO-PRO-1 dye displacement, fluorescence; 94% of 4,300 active;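 active = inhibition above its plate's cutoff, the mean test-well inhibition plus 3 SD, cut at about 4.8% in these data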;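 note: 0% = DNA dye mix with DMSO and 100% = 100 µM mitoxantrone; hits displace the dye from DNA and so lower well fluorescence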
# DNA CAG DR: disrupts DNA CAG TO-PRO-1 complex in dose response. AID 686960. 20% of 250 active. shares compounds with rCAG RNA binder. DNA CAG/GTC duplex TO-PRO-1 dye displacement fluorescence. IC50, µM; in the data active = IC50 below about 10 µM
# Starred values were filed as active, the others as inactive; i = inactive; x = no result given. An excerpt weighted towards active compounds, which were near 3.2% of everything screened.
SMILES,MsrA inh,bovine MsrA act,rCAG RNA binder,PG9 binder,sPLA2-III inh,rCAG binder conf,DNA CAG counter,others
COc1cc(C=NNc2ccc(S(=O)(=O)Nc3ccccc3C(=O)O)cc2[N+](=O)[O-])ccc1O,4,-7,90*,-5,-20,91*,69*,
CCC1CCCCN1S(=O)(=O)c1ccc(NC(=O)CSc2ncccc2C(=O)O)cc1 (stereo not given),1,-8,39*,-1,-1,34,11*,
O=C(Nc1nc2ncccn2c1-c1ccc(F)cc1)c1ccc(F)cc1,x,x,-1,x,2,x,x,
O=C1S/C(=C\C=C\c2ccco2)C(=O)N1c1ccc(O)cc1,2,-6,38*,0,-2,18,9.9*,
CC1=C(C(=O)OCc2ccccc2)C(c2ccccc2OS(=O)(=O)c2ccc(C)cc2)NC(=O)N1CCCC(=O)O (stereo not given),-1,x,35*,-1,3,62*,21*,
O=C(Nc1nnc(C2CC2)o1)c1ccc(S(=O)(=O)N2CCCc3ccccc32)cc1,0,-1,36*,-1,-11,32,11*,
O=C(O)c1c(C(=O)N2N=C3/C(=C/c4ccccc4)CCCC3C2c2ccccc2)cccc1[N+](=O)[O-] (stereo not given),1,-8,35*,-1,-13,56*,17*,
CN1CCCN(C(=O)C2CCCN(C(=O)c3ccc4c(c3)NC(=O)CS4)C2)CC1 (stereo not given),x,x,1,x,2,x,x,
Cn1nc(C(C)(C)C)c([N+](=O)[O-])c1C(=O)Nc1ccccc1,-1,-3,-1,-3,0,x,x,
Cc1noc(NS(=O)(=O)c2ccc(NC(=O)CSc3nc4c(cc3C#N)CCCCC4)cc2)c1C,1,-2,42*,0,-17,34,8.2*,
COc1cc(-c2c(C#N)c(=O)[nH]c3c2c(C)nn3-c2ccccc2)ccc1O,2,-4,36*,-1,-36,30,6.3*,
COCC(=O)N1CCC(C(=O)NC2CCCc3ccccc32)CC1 (stereo not given),x,x,1,x,0,x,x,
CC(C)(C)C1CCc2c(sc(NC(=O)C3CC=CCC3C(=O)O)c2C#N)C1 (stereo not given),-1,-2,80*,-3,-39,72*,36*,
COc1ccc2nc(NC(=O)c3ccccc3C(=O)O)sc2c1,0,-7,2,0,-6,x,x,
COc1nccnc1NS(=O)(=O)c1ccc(NC(=S)NC(=O)/C=C/c2ccc(F)cc2)cc1,4,-3,71*,-2,-33,59*,24*,
Oc1ccc(Cl)cc1Sc1cc(Cl)ccc1O,1,-3,38*,-2,-65,43*,12*,
CSc1nc2[nH]c3c(c2c2nncn12)CC(C)(C)OC3,1,-12,-1,-1,0,x,x,
C[C@H]1[C@@H](OC(=O)Nc2cccc(Cl)c2)CC[C@@]23CCCN2C(=O)CCC[C@@H]13,x,x,x,x,-6,x,x,
Cc1cccc(N=C2NC(=O)/C(=C/C=C/c3ccco3)S2)c1C,0,-7,67*,-2,4,64*,31*,
Cc1csc(NC(=O)Nc2cccc(Cl)c2)n1,0,-8,46*,-1,-12,11,16*,
C=CCOC(=O)c1cc(-c2ccc(/C=C3\C(=O)NC(=O)C(C#N)=C3C)o2)ccc1Cl,3,-3,63*,-1,3,87*,51*,
O=C(O)c1ccccc1NC(=O)c1ccccc1Nc1ccccc1,1,-6,83*,0,-20,67*,29*,
COc1ccc(CN2c3c(Br)cccc3C(=O)CS2(=O)=O)cc1,x,-5,x,x,x,x,x,
CCCCNC[C@@]12CO[C@H](c3ccc(Cl)cc3)N1[C@@H](c1ccc(Cl)cc1)SC2,x,x,5,x,-3,x,x,

# Source: PubChem BioAssay (The Scripps Research Institute Molecular Screening Center)
